# Measurements published in article PMC7862700, “An all-to-all approach to the identification of sequence-specific readers for epigenetic DNA modifications on cytosine”.
# Legend:
# Assay in all cases: DAPPL (digital affinity profiling via proximity ligation, sequencing); 10 mM Tris-HCl pH 7.5, 50 mM NaCl, 1 mM DTT, 4% glycerol, room temperature, 30 min; GST-TFs on glutathione beads, 16-mer random dsDNA library, 0.1% formaldehyde crosslink after washing; high values mean tight binding
# [1] = target: T1, FLI1 (Homo sapiens, UniProt Q01543 1-452); conditions: protein: recombinant; tags: N-terminal GST; dsDNA, one strand shown
# T1 sequence: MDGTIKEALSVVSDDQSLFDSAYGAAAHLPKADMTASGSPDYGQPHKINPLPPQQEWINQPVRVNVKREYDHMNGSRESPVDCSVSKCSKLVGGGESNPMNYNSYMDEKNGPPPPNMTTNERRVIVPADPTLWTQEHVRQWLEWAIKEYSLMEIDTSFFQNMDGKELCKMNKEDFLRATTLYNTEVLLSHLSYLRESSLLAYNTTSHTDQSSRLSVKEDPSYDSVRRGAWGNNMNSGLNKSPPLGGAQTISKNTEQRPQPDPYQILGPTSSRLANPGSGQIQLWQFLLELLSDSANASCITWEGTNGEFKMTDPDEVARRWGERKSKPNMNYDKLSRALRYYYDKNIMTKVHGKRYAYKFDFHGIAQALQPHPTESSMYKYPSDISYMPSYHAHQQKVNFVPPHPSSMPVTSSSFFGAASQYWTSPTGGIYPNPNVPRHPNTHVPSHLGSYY
# Outline: (§1)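 Human transcription factors fused to GST were expressed in yeast, captured on glutathione beads, given DNA barcodes and pooled with a GST-only negative control. Pools were incubated with 200 nmole of a 16-mer random double-stranded DNA library in Tris/NaCl/DTT/glycerol buffer at room temperature for 30 min. They were then washed, crosslinked with 0.1% formaldehyde, proximity-ligated (BsaI/T4 ligase, 1 h, 37 °C), PCR-amplified and sequenced on an Illumina NextSeq500. Binding signal is each 6-mer's read frequency for a factor divided by its frequency for the GST control.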
# [2] = target: T2, ELK1 (Homo sapiens, UniProt P19419 1-428); conditions: protein: recombinant; tags: N-terminal GST; dsDNA, one strand shown
# T2 sequence: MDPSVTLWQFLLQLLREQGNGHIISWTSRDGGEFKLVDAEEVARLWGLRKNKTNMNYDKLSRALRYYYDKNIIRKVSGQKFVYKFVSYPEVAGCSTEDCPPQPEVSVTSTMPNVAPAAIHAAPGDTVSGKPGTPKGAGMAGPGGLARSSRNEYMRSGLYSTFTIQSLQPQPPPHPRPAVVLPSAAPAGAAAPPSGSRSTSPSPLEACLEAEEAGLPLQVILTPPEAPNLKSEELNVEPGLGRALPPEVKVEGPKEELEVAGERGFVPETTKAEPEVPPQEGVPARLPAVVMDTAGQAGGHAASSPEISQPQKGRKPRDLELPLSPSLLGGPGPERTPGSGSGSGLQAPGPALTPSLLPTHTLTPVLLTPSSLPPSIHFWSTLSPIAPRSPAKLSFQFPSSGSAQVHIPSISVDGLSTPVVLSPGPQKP
# Outline: as §1
# [3] = target: T3, GABPA (Homo sapiens, UniProt Q06546 1-454); conditions: protein: recombinant; tags: N-terminal GST; dsDNA, one strand shown
# T3 sequence: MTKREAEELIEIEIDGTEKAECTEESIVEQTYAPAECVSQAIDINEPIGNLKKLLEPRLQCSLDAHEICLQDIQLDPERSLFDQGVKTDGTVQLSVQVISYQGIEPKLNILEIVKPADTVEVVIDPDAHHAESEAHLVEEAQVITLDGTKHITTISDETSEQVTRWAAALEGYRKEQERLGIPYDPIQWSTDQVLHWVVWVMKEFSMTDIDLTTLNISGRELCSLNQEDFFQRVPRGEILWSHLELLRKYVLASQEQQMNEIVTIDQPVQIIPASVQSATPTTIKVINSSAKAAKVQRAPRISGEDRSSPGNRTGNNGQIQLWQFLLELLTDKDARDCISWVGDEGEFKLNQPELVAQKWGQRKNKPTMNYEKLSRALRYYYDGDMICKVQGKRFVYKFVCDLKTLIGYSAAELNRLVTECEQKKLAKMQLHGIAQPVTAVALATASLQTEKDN
# Outline: as §1
# [4] = target: T4, ERG (Homo sapiens, UniProt P11308 1-479); conditions: protein: recombinant; tags: N-terminal GST; dsDNA, one strand shown
# T4 sequence: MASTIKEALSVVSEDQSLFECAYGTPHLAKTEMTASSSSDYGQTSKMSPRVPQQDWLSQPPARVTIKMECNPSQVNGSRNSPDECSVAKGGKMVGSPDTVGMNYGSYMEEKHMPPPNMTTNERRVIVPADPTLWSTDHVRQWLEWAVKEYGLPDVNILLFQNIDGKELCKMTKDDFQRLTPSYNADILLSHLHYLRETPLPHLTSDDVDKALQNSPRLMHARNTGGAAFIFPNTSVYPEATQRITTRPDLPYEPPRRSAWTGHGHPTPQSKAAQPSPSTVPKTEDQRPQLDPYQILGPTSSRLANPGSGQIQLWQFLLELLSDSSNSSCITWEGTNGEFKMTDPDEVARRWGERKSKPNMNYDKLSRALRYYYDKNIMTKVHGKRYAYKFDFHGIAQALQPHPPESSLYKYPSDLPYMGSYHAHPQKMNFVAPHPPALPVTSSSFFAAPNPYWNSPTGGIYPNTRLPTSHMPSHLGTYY
# Outline: as §1
# [5] = target: ELF1 (Homo sapiens, UniProt P32519 1-619); conditions: protein: recombinant; tags: N-terminal GST; dsDNA, one strand shown
# Outline: as §1
# [6] = target: T5, EHF (Homo sapiens, UniProt Q9NZC4 1-300); conditions: protein: recombinant; tags: N-terminal GST; dsDNA, one strand shown
# T5 sequence: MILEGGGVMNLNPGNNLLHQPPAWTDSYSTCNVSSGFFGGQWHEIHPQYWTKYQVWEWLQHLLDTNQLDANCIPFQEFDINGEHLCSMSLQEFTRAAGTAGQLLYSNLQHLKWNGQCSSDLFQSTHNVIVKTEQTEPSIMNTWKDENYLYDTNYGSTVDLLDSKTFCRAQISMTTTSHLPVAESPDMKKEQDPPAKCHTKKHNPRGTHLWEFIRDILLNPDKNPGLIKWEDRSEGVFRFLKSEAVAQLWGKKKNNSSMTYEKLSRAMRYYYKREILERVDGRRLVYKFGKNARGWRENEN
# Outline: as §1
# [7] = target: SPI1 (Homo sapiens, UniProt P17947 1-270); conditions: protein: recombinant; tags: N-terminal GST; dsDNA, one strand shown
# Outline: as §1
# [8] = target: SPIB (Homo sapiens, UniProt Q01892 1-262); conditions: protein: recombinant; tags: N-terminal GST; dsDNA, one strand shown
# Outline: as §1
# [9] = target: T6, ELK3 (Homo sapiens, UniProt P41970 1-407); conditions: protein: recombinant; tags: N-terminal GST; dsDNA, one strand shown
# T6 sequence: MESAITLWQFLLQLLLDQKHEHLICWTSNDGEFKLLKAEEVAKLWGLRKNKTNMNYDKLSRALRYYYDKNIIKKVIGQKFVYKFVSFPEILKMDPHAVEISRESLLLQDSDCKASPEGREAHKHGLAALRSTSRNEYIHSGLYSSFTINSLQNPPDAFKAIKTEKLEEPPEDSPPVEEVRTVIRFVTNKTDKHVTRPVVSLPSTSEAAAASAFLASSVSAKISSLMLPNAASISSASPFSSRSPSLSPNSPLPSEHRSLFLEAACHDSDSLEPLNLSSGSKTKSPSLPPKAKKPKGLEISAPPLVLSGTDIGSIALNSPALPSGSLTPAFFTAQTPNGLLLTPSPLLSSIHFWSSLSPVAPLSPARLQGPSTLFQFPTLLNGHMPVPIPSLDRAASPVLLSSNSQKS
# Outline: as §1
# [10] = target: T7, FEV (Homo sapiens, UniProt Q99581 1-238); conditions: protein: recombinant; tags: N-terminal GST; dsDNA, one strand shown
# T7 sequence: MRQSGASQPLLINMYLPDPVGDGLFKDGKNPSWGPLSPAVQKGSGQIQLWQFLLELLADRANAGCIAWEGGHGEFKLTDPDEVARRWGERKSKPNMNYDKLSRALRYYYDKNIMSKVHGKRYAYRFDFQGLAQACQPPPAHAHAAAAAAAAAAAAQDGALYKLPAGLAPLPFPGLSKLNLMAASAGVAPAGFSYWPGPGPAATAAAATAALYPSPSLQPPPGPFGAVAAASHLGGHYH
# Outline: as §1
# [11] = target: ETV5 (Homo sapiens, UniProt P41161 1-510); conditions: protein: recombinant; tags: N-terminal GST; dsDNA, one strand shown
# Outline: as §1
# [12] = target: HSF1 (Homo sapiens, UniProt Q00613 1-529); conditions: protein: recombinant; tags: N-terminal GST; chain copies: 3; dsDNA, one strand shown
# Outline: as §1
# [13] = target: T8, SPIC (Homo sapiens, UniProt Q8N5J4 1-248); conditions: protein: recombinant; tags: N-terminal GST; dsDNA, one strand shown
# T8 sequence: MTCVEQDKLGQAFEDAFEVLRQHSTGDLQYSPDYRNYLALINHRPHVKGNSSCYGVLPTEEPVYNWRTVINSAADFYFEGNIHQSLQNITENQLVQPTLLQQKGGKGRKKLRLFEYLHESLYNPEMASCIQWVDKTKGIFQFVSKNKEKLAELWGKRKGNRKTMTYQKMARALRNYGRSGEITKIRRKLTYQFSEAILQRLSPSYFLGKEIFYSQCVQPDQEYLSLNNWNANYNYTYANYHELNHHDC
# Outline: as §1
# [14] = target: ELF4 (Homo sapiens, UniProt Q99607 1-663); conditions: protein: recombinant; tags: N-terminal GST; dsDNA, one strand shown
# Outline: as §1
# [15] = target: T9, ELK4 (Homo sapiens, UniProt P28324-2 1-405); conditions: protein: recombinant; tags: N-terminal GST; dsDNA, one strand shown
# T9 sequence: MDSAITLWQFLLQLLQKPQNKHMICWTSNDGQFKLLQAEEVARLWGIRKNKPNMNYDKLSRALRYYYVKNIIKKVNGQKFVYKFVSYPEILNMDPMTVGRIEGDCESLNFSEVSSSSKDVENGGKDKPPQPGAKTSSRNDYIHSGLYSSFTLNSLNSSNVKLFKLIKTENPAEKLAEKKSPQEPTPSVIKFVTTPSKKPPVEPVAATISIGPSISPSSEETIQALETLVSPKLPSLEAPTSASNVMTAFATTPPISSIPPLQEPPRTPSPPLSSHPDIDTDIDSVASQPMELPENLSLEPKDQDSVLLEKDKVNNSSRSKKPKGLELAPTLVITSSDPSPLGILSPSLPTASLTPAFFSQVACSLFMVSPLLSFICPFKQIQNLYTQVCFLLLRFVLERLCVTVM
# Outline: as §1
# [16] = target: T10, ETV2 (Homo sapiens, UniProt O00321 1-342); conditions: protein: recombinant; tags: N-terminal GST; dsDNA, one strand shown
# T10 sequence: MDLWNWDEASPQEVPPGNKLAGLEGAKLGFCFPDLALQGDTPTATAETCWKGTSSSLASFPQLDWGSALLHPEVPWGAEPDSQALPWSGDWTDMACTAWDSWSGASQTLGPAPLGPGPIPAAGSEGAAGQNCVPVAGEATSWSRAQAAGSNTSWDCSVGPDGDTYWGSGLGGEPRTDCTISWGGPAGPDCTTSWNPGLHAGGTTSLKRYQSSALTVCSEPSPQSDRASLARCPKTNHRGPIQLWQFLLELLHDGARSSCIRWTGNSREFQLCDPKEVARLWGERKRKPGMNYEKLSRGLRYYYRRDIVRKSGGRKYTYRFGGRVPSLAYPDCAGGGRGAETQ
# Outline: as §1
# [17] = target: T11, ELF3 (Homo sapiens, UniProt P78545 1-371); conditions: protein: recombinant; tags: N-terminal GST; dsDNA, one strand shown
# T11 sequence: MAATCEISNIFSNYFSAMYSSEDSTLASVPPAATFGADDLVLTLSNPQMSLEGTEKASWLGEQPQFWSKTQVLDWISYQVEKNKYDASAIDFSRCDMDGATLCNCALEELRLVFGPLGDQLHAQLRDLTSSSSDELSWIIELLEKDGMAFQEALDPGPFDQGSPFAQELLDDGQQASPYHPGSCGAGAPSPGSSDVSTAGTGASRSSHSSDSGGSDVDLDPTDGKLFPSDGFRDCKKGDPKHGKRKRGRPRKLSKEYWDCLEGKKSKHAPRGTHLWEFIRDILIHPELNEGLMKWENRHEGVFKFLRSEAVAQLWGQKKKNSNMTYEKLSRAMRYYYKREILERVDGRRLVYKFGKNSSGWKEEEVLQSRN
# Outline: as §1
# [18] = target: CRX (Homo sapiens, UniProt O43186 1-299); conditions: protein: recombinant; tags: N-terminal GST; dsDNA, one strand shown
# Outline: as §1
# [19] = target: ETV1 (Homo sapiens, UniProt P50549 1-477); conditions: protein: recombinant; tags: N-terminal GST; dsDNA, one strand shown
# Outline: as §1
# Sequence of ELF1 (P32519 whole entry): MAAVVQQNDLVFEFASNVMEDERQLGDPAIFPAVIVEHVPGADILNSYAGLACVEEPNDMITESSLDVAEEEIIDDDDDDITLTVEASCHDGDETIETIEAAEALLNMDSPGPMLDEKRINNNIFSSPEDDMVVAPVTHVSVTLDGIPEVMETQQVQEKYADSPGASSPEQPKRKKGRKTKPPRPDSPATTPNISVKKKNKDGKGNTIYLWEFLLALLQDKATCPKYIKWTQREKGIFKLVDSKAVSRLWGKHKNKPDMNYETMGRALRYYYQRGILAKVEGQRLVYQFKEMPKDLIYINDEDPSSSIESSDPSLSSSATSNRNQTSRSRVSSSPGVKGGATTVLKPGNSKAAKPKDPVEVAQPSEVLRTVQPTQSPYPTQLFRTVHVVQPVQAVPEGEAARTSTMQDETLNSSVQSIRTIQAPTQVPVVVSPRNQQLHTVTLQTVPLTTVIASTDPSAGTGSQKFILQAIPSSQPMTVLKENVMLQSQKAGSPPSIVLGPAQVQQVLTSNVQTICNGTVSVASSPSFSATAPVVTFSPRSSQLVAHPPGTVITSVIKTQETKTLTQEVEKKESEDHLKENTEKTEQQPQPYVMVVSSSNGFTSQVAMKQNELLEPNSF
# Sequence of SPIB (Q01892 whole entry): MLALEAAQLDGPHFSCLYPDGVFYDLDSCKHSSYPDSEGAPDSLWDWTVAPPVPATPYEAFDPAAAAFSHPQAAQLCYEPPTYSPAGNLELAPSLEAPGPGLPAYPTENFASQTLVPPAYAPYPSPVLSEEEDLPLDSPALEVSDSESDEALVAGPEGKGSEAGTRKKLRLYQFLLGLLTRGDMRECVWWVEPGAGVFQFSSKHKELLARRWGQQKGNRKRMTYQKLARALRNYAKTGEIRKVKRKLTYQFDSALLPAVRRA
# Sequence of ETV1 (P50549 whole entry): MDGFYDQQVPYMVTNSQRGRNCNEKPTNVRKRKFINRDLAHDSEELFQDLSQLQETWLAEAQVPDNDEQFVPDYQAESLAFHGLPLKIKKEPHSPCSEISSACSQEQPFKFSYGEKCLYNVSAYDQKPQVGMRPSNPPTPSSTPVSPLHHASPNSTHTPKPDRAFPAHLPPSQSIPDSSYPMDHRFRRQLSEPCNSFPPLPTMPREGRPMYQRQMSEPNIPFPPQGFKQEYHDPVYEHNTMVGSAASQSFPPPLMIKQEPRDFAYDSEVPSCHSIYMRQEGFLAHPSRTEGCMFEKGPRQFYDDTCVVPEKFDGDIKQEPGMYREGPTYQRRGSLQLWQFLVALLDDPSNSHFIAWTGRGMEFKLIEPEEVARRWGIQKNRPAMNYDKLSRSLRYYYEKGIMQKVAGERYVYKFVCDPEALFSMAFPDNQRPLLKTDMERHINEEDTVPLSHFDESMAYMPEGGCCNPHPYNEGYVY
# Sequence of ETV5 (P41161 whole entry): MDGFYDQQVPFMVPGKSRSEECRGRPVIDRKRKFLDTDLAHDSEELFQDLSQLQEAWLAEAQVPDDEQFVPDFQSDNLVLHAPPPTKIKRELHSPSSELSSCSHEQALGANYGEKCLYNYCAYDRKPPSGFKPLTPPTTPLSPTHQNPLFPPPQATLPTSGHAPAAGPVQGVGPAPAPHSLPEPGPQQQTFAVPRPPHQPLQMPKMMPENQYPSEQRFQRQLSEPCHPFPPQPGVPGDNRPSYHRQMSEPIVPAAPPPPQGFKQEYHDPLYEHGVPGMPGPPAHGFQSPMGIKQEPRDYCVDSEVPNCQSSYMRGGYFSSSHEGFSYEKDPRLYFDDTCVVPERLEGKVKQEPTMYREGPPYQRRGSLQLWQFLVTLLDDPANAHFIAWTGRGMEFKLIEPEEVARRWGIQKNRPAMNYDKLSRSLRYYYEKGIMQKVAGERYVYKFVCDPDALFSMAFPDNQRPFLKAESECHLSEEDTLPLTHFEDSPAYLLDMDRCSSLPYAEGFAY
# Sequence of CRX (O43186 whole entry): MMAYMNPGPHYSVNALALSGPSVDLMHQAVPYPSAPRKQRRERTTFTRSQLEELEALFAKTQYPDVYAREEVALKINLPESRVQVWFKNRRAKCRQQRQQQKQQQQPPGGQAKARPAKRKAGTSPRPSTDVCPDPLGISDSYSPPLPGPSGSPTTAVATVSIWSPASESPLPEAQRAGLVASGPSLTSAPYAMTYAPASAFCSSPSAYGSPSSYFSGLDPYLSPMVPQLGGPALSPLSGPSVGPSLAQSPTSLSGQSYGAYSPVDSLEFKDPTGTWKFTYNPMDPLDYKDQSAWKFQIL
# Sequence of ELF4 (Q99607 whole entry): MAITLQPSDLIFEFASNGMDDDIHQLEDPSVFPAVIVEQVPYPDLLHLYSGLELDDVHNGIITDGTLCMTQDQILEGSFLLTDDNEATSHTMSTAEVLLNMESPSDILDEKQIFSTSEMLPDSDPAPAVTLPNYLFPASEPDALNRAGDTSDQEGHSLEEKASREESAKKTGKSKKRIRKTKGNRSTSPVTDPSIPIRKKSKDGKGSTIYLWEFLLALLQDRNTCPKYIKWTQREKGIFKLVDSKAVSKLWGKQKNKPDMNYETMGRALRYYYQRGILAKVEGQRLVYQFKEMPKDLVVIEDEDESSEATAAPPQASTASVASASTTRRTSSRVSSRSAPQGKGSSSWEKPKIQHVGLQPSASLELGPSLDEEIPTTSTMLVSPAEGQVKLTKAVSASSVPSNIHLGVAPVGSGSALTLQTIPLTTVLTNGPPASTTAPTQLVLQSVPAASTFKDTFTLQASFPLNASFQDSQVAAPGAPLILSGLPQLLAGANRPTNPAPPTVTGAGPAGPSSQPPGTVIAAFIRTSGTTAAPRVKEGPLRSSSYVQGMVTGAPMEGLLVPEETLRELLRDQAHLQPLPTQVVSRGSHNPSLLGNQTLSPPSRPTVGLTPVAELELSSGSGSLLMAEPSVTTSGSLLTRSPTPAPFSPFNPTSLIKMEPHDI
# Sequence of HSF1 (Q00613 whole entry): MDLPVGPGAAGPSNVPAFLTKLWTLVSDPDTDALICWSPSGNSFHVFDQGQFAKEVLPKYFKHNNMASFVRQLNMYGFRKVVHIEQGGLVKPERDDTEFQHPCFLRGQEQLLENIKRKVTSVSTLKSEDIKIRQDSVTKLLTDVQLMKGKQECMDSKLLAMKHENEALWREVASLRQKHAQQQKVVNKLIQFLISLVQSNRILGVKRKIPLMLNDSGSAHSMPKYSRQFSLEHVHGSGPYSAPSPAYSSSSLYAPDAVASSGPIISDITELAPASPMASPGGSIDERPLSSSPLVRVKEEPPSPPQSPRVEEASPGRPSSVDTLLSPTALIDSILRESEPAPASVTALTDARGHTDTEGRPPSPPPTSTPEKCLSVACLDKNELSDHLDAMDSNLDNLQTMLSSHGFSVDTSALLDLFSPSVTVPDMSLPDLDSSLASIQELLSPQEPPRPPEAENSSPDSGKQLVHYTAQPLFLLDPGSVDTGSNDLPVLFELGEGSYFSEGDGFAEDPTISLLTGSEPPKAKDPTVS
sequence,measurement,setting,value
CTCTGC,binding signal,[1],"1.71 fold enrichment (6-mer frequency, TF over GST control)"
same,binding signal,[2],"1.6 fold enrichment (6-mer frequency, TF over GST control)"
same,binding signal,[3],"1.56 fold enrichment (6-mer frequency, TF over GST control)"
same,binding signal,[4],"1.46 fold enrichment (6-mer frequency, TF over GST control)"
same,binding signal,[5],"1.58 fold enrichment (6-mer frequency, TF over GST control)"
same,binding signal,[6],"1.57 fold enrichment (6-mer frequency, TF over GST control)"
same,binding signal,[7],"1.53 fold enrichment (6-mer frequency, TF over GST control)"
same,binding signal,[8],"1.52 fold enrichment (6-mer frequency, TF over GST control)"
same,binding signal,[9],"1.4 fold enrichment (6-mer frequency, TF over GST control)"
same,binding signal,[10],"1.5 fold enrichment (6-mer frequency, TF over GST control)"
same,binding signal,[11],"1.49 fold enrichment (6-mer frequency, TF over GST control)"
same,binding signal,[12],"1.25 fold enrichment (6-mer frequency, TF over GST control)"
same,binding signal,[13],"1.55 fold enrichment (6-mer frequency, TF over GST control)"
same,binding signal,[14],"1.61 fold enrichment (6-mer frequency, TF over GST control)"
same,binding signal,[15],"1.86 fold enrichment (6-mer frequency, TF over GST control)"
same,binding signal,[16],"1.43 fold enrichment (6-mer frequency, TF over GST control)"
same,binding signal,[17],"1.56 fold enrichment (6-mer frequency, TF over GST control)"
same,binding signal,[18],"1.2 fold enrichment (6-mer frequency, TF over GST control)"
same,binding signal,[19],"1.64 fold enrichment (6-mer frequency, TF over GST control)"
